Bioassay records: PubChem, National Center for Advancing Translational Sciences (NCATS)
Only some compounds are listed: those with a hit (about 12% of all), similar ones and a draw of the others.
HP1b binding inh: blocks HP1-beta chromodomain binding to methylated histone tails; AlphaScreen HP1-beta / biotin-H3K9me3 peptide binding; 0.56% of 390,000 active; Potency, µM (highest dose often 114 µM), most hits filed as inhibitors; further: nearly all actives have a fitted effect of over 70% in size
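HP1-beta protein (50 nM final) preincubated 30 min at room temperature with biotinylated H3(1-18)K9me3 peptide (50 nM) in PBS pH 7.4, 0.01% Tween-20, then compound added for 30 min. AlphaScreen streptavidin donor/nickel chelate acceptor beads (10 ug/mL final), 30 min dark, luminescence read.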
BAZ2B block: BAZ2B (human) inhibition; Q9UIF8; AlphaScreen BAZ2B-H3K14Ac peptide displacement; Potency, µM (highest dose often 114 µM), actives largely listed as inhibitors; 4.4% of 360,000 active; further: nearly all actives have a fitted effect of over 60% in size
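BAZ2B 50 nM plus b-H3(5-23)K14Ac 50 nM, PBS pH 7.4/0.01% Tween-20, 30 min RT; compound added (max 110 uM), 30 min RT; streptavidin donor/Ni-chelate acceptor beads 10 ug/mL final, 20 min dark; AlphaScreen read.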
PLK1 PBD inh: PLK1 (human) polo-box domain binding inhibition | 2.8% of 360,000 active | Potency, µM, most hits filed as inhibitors | P53350 | Plk1 PBD binding of FITC phosphopeptide, fluorescence polarization | AID 720504; further: series mostly up to about 57 µM; nearly all actives have a fitted effect of over 65% in size
G9a inh: inhibitors of human histone lysine methyltransferase G9a. Q96KQ7. G9a H3K9 monomethylation, AlphaScreen, 2 h. Potency, µM (titrated, usually from 102 µM), most hits filed as inhibitors. 8.8% of 350,000 active. AID 504332; further: nearly all actives have a fitted effect of over 75% in size
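Quantitative HTS format: methyltransferase activity on a biotin-tagged H3K9 peptide is measured by AlphaScreen, using a rabbit anti-monomethyl-H3K9 antibody with streptavidin donor and anti-IgG acceptor beads. Final levels are 20 nM enzyme, 500 nM peptide, 20 uM SAM; 2 h RT.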
JMJD2A Tudor inh: blocks the human JMJD2A Tudor domain | O75164 | AlphaScreen JMJD2A-Tudor / H3K4me3 peptide binding | Potency, µM (top dose mostly 114 µM), hits mostly inhibitors | 4.4% of 390,000 active | AID 504339; further: nearly all actives have a fitted effect of over 50% in size
Sfp inh: inhibitors of Bacillus subtilis Sfp phosphopantetheinyl transferase. Potency, µM, hits mostly inhibitors. 3.5% of 310,000 active. Biochemical Sfp PPTase activity, qHTS. AID 1490;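 further: the enzyme is Sfp with the accession as filed and its product quenches rhodamine fluorescence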
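Sfp 15 nM + cpd, 15 min RT; start w/ rhodamine-CoA 5 uM, BHQ-2-YbbR 12.5 uM (final); 50 mM Hepes pH 7.6, 10 mM MgCl2, 0.01% NP-40, 0.01% BSA; read 525/598 nm at 0 and 30 min.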
Hits are given with their value; - = inactive; ? = inconclusive; . = no result given; ! = a repeat was not active; [ ] = remark or other dose. The call rests on the fitted dose curve; in most records, active means well fitted curve in the direction sought with a large enough effect; inconclusive means small, poorly fitted or top-dose-only effect, or another doubt; inactive means no such curve, though single readings can be large; an effect the other way counts as inactive or inconclusive.

SMILES | HP1b binding inh | BAZ2B block | PLK1 PBD inh | G9a inh | JMJD2A Tudor inh | Sfp inh
NCCCN(Cc1ccc(Cl)c(Cl)c1)c1ccc(Br)cn1 | - | . | . | . | - | .
Cc1cn2c(=O)cc(COC(=O)c3ccc(NC(=O)C(C)Oc4ccccc4)cc3)nc2s1 (centres undefined) | - | - | . | - | - | .
N#Cc1c(NC(=O)CSc2nc(-c3ccccc3)cc(C(F)(F)F)n2)sc2c1CCC2 | - | - | ? | - | - | -
Cc1ccc(S(=O)(=O)N(C)CC(=O)N2CCOCC2)cc1 | ? | - | ? | - | 79µM | -
COc1ccc(/C=C2\SC(=S)N(CCCCCC(=O)Nc3cc(C)on3)C2=O)cc1OC | - | - | - | - | - | -
COc1ccc(N2CCN(C(C)C(=O)N(C)Cc3ccccc3)CC2)cc1 (centres undefined) | - | - | - | 50µM | - | -
O=C(NCC(=O)N(CCN1CCOCC1)C(C(=O)NC1CCCC1)c1cccnc1)c1cccs1 (centres undefined) | - | - | - | - | - | -
N#CC1=C(N)N(c2ccccc2)C(c2ccco2)C1(C#N)C#N (centres undefined) | - | ? | - | -[12.7 µM] | ? | -
CSc1ccc(C(=O)NCC(=O)O)cc1[N+](=O)[O-] | - | - | 27µM | - | -[11.4 µM] | -
Cc1ccc2nc(-c3c[nH]c4ccccc34)c(Nc3ccc(F)cc3)n2c1 | - | - | . | ? | ? | .
CCOC(=O)C1(Cc2cccc(F)c2)CCN(Cc2cnn(CC)c2)CC1 | - | - | - | - | -[11.4 µM] | -
O=S(=O)(c1cccs1)N1CN(Cc2ccco2)c2nc3ccccc3nc21 | - | ? | - | 39.8µM | ? | ?
O=c1c2c3c(sc2[nH]c(=S)n1Cc1ccco1)CCC3 | - | 45µM | ? | 14µM | -[11.4 µM] | 50µM
CCCOc1ccc(C2Nc3cccc4cccc(c34)N2)cc1 | ? | ? | - | 39.8µM | 39.8µM | -
C[C@H](NC(=O)CCn1nnc2ccccc2c1=O)C(=O)O | - | - | - | - | - | -
CCCCN(CCCNC(=O)C1CCN(S(=O)(=O)CC)CC1)c1ccccc1 | - | - | - | 7.1µM | - | -
CN(C)S(=O)(=O)c1cccc(NC(=S)N/N=C/c2ccc(O)c(O)c2O)c1 | ? | 4.47µM | 5.97µM | 3.16µM | 20µM | 3.16µM
CC(C)N(Cc1ccccc1)S(=O)(=O)c1ccc(-c2cc(C(F)(F)F)on2)s1 | - | - | . | - | - | .
COc1ccc(-c2nc3c4ccccc4ccn3c2CN2CCCCC2)cc1 | - | ? | - | 40µM | ? | -
O=C(CCc1ccccc1)NNC(=O)c1ccccc1Br | - | - | - | 28.2µM | - | -
CCn1nc(C(=O)OCC(=O)Nc2nc(-c3ccc(OC)cc3)cs2)c2ccccc2c1=O | - | - | 26.7µM | ? | - | -
NNc1ccc2nncn2n1 | - | - | - | 50µM | - | ?
NC1=NC(=O)/C(=C\c2ccco2)S1 | 56µM | 79µM | - | -[12.7 µM] | 50µM | 35µM
O=C1c2ccccc2C(=O)N1CCN1CCc2ccccc21 | - | 50.1µM | - | ? | ? | -
Cc1ccc(NC(=O)CSc2nc3c(sc4ccccc43)c(=O)n2CCCC(=O)NC2CCCC2)cc1C | - | - | . | - | - | .
SMILES | HP1b binding inh | BAZ2B block | PLK1 PBD inh | G9a inh | JMJD2A Tudor inh | Sfp inh
O=S(=O)(Nc1nc2ccccc2nc1Cl)c1ccccc1C(F)(F)F | - | - | - | 71µM | - | -
CCc1ccc2c(c1)c1nnc(NN)nc1n2CC | - | ? | - | ? | ? | -
C[C@@]12CCC3c4ccc(OC5C=CC(c6ccccc6)OC5CO)cc4CCC3C1CCC2=O (some centres undefined) | . | . | . | . | . | -
COc1cc2c(c(OC)c1OC)C(c1ccc(C)cc1)CC(=O)O2 (centres undefined) | - | . | - | - | - | -
COCCN(CC(=O)NCC1CCCO1)C(=O)CCC(=O)Nc1cc(C)ccn1 (centres undefined) | - | - | - | 28µM | - | -
O=c1n2c(c(O)n1C1CCCCC1)C(c1ccccc1)=Nc1ccccc1C2 | . | . | - | . | . | .
CCOc1ccc(-n2c(=S)sc3c(=O)[nH]c(SCC(=O)NCc4ccco4)nc32)cc1 | - | ? | ? | 39.8µM | ? | 56.2µM
O=C(COC(=O)CSc1ccc(F)cc1)NNC(=O)c1ccc([N+](=O)[O-])cc1 | - | - | - | - | - | .
CCOC(=O)c1c(NC(=O)CC)sc(C(=O)NC2CCCC2)c1C | - | - | - | - | - | -
Cc1cc(-c2cn3ccccc3n2)c(C)n1-c1ccccc1 | ? | ? | - | 50.1µM | 56.2µM | -
COc1ccccc1N1CCN(C(=O)CSc2nc(N)cc(=O)[nH]2)CC1 | - | - | - | - | - | -
Cc1nnc(SCC(=O)Nc2cccc(C(F)(F)F)c2)n1Cc1ccco1 | - | - | ? | - | ? | 40µM
COc1ccc(C(=O)Nc2cc(C(C)=O)c(C)oc2=O)cc1 | - | - | - | 35µM | - | ?
N#Cc1sc(=O)[nH]c1Cl | - | . | ? | . | 89µM! | 50µM
CN1C(=O)C(CC#N)(C2(CC#N)C(=O)N(C)c3ccccc32)c2ccccc21 (centres undefined) | - | . | - | . | - | .
C(=Nc1ccc(N2CCOCC2)cc1)c1c[nH]c2ccccc12 | - | ? | - | ? | - | -
CCn1c(=O)c2sccc2n(Cc2cc(C(=O)OC)ccc2OC)c1=O | - | - | - | - | - | -
Cn1c(=O)c([N+](=O)[O-])c(NCCCn2ccnc2)c2ccccc21 | - | - | - | . | - | -
O=C(COc1ccc2ccccc2c1)NN1C(=O)c2ccccc2C1=O | - | - | 27µM | - | 89µM | -
COC(=O)c1sccc1NC(=O)CN(C)NS(=O)(=O)c1ccc([N+](=O)[O-])cc1 | - | - | 24µM | - | 56µM | -
COc1ccc(CNC(=O)c2ccc(-c3ccccc3)cc2)cc1OC | - | - | - | - | - | -
O=S(=O)(Cc1ccccc1)N1CCN(c2nc(-c3cccs3)nc3ccccc23)CC1 | - | . | . | . | - | .
COC(=O)[C@]12CCCCC=C1N(CCc1ccc(OC)c(OC)c1)C(=O)[C@H](CC(=O)NCc1ccc(C)o1)C2 | . | . | - | . | . | .
O=C(NCC1CCCC(CNC(=O)Nc2ccc(Cl)cn2)C1)Nc1ccc(Cl)cn1 (centres undefined) | - | - | - | - | - | -
CC1C/C(=N\NC(=O)c2cccnc2)CC(C)(C)C1 (centres undefined) | - | ? | - | - | ? | -
O=C(CNCc1cccc(Cl)c1)N1CCc2ccccc2C1 | - | 56µM | - | 14µM | 20µM | -
S=C(N=Nc1ccccc1)NNc1ccccc1 | 16µM | 35µM | - | 10µM | 25µM | -
Cc1ccc(S(C)(=O)=O)cc1C(=O)OCC(=O)N1CCCC1=O | - | - | - | -[0.501 µM] | - | .
COc1ccccc1N1CCN(C(=O)c2ccc3[nH]c4c(c3c2)CC(C)CC4)CC1 (centres undefined) | ? | 40µM | - | ? | ? | -
CN(O)/C=c1/ccc2c(n1)C(=O)C=CC=2 | - | 7.9µM | - | 10µM | 20µM | -
